In PubChem BioAssay (NCI) one finds growth data, which are given here for 37 compounds.

Each structure is given as a SMILES string. About 83,000 compounds went through this panel and 20% of them were active in at least one assay; those are over-represented in the sample as a whole.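 Single-concentration screen, 48 h exposure, 96-well plates. Endpoint: percent growth. Below 10 = active.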 Unmarked numbers belong to inactive results. Activity calls are given as the source filed them.

The test relates to DU-145 prostate. Kind of test: NCI-60 one-dose screen, 48 h (100 = growth as untreated, 0 = no growth, -100 = all killed). The conditions noted are these: 10 µM unless noted.
For the compound `COc1cccc2c1c1nc3cc(C)c(C)cc3nc1n2CCN(C)C`, the growth is 19.7%.

For the compound `COc1cc(NC(C)CCCNC(=O)CCC(=O)NCCCNCCCCCCCCCCNCCCNC(=O)CCC(=O)NCCCC(C)Nc2cc(OC)cc3cccnc23)c2ncccc2c1` (configuration not stated), the growth is 71.8% [8 µM].

As to `COc1cc(/C=C\C(=O)O)ccc1OCc1ccccc1`, the growth is 103%.

For `CCc1c(Cl)nc(N)nc1Nc1ccc(C)c(C)c1`, the growth is 99.5%.

Regarding `COc1cc2nc(-c3ccc(C(F)(F)F)cc3)cc(OCCCN3CCOCC3)c2cc1OC`, the growth is 41.5%.

With `CCN(CC)c1ccc(/C=N/NC(=O)CSc2nc3ccccc3c(=O)n2Cc2ccc(S(N)(=O)=O)cc2)c(O)c1`, the growth was 37.8%.

`O=C(c1nnc(Nc2ccccc2Br)o1)c1c[nH]c2ccccc12`: the growth was 107%.

For the compound `NNC(=O)c1ccc(-n2nc(-c3ccccc3)c3ccccc32)cc1`, the growth was 79.7%.

Turning to `Cc1cnc(C(=O)Nc2nc3ccc(S(=O)(=O)Nc4ccc(C5(C(F)(F)F)CC5)cc4)cc3[nH]2)cn1`, the growth was 1.12% (active).

Regarding `CCCCCCCCOc1ccc(/C=N/Nc2cc(C)nc3ccc(Br)cc23)cc1`, the growth is 33.5%.

As to `Cc1ccc(NC(=O)c2cc(-c3nc4ccccc4s3)c(=O)n(NS(=O)(=O)c3ccc(Cl)cc3)c2N)cc1`, the growth is 107%.

With `N/C(=N\C(N)=N\c1nc2ccccc2s1)c1cnccn1`, the growth is 28.2%.

As to `CCN(CC)CCCC(C)Nc1cc(O)cc2cccnc12` (configuration not stated), the growth was 113%.

As for `COc1ccccc1NS(=O)(=O)c1cccc(C(=O)Nc2ccc(Br)cc2)c1`, the growth is 52.1%.

Turning to `COc1c(Cl)c2c(c(OC)c1OC)-c1ccc(SC)c(=O)cc1[C@@H](NC(=O)OCC(F)(F)F)CC2`, the growth is -6.54% (active).

For the compound `O=C(Cn1c[n+](CC(=O)c2ccc(-c3ccccc3)cc2)c2ccccc21)Nc1cccc2cccnc12`, the growth is 36.9%.

As for `CC(=O)CCC(=O)OCc1cc(=O)c(O)co1`, the growth is 102%.

Turning to `COc1ccccc1NC(=O)C1CC(c2ccc(F)cc2)=NO1` (configuration not stated), the growth is 106%.

Take `COc1cccc(-c2nc3occn3c2-c2ccnc(NCCNS(=O)(=O)c3cccc4ccccc34)n2)c1`: the growth was 107%.

Take `N#C/C(=C\c1ccc([N+](=O)[O-])s1)c1nc2cc(Cl)ccc2s1`: the growth was 57.4%.

Turning to `CNC(=O)c1cccc(Cn2nc(C)c(NC(=O)c3ccc(COc4ccc(C(F)(F)F)cc4C)cc3)c2C)n1`, the growth was 61.2%.

As to `N#Cc1c(NCc2ccccc2I)sc2c1CCCCC2`, the growth was 102%.

As to `CCCCCN1C=C/C(=C\C(=O)n2ccc3ccccc32)c2ccccc21`, the growth is 101%.

Take `COc1ccc(C(=O)c2cc(C)c(OC)c(C)c2)c(OC)c1OC(=O)C(Cl)Cl`: the growth was 4.39% (active).

Take `NC(=NCc1ccccc1)C(N=Nc1ccccc1)C(=O)NCc1ccccc1` (configuration not stated): the growth is 94.4%.

Take `N#CC1C(C#N)C2c3ccccc3C=CN2C1C(=O)c1ccc(Br)cc1` (configuration not stated): the growth was 97.8%.

On to `O=S(=O)(NCCNc1nccc(-c2c(-c3cccc(O)c3)nc3occn23)n1)c1cccc(F)c1`, for which the growth is 104%.

Consider `COc1cc2oc(-c3cccc(C(=O)Nc4ccc5c(c4)OCO5)c3)cc(=O)c2c(O)c1OC`, for which the growth was 80.4%.

In the case of `COc1cc(/C=C/c2cc(O)c(C(C)=O)c(O)c2)cc2c1O[C@]1(C)CC[C@@H](O)C(C)(C)[C@H]1C2`, the growth was 74.5%.

As to `Cc1cnc(C(=O)Nc2nc3ccc(S(=O)(=O)Nc4ccc(C(C)(C)C)cc4)cc3[nH]2)cn1`, the growth is 12.4%.

For `O=S(=O)(Nc1ccc(-n2cnc3cc(-c4ccc(O)cc4)ccc32)cc1)c1ccccc1`, the growth is 105%.

For `Nc1n[nH]c2cccc(C#Cc3cccc(C(=O)Nc4cc(CN5CCOCC5)cc(C(F)(F)F)c4)c3)c12`, the growth is 58.9%.

Turning to `COc1ccc(C(=O)c2cc(C)c(OC)c(C)c2)c(OC)c1N(C(=O)CCl)C(=O)CCl`, the growth is 0.0631% (active).

With `O=S(=O)(NCCNc1nccc(-c2c(-c3cccc(O)c3)nc3occn23)n1)c1ccccc1`, the growth was 97.7%.

Take `CC(C)(C)c1ccc(NS(=O)(=O)c2ccc3nc(NC(=O)c4cnccn4)[nH]c3c2)cc1`: the growth was 34.3%.

With `C#CCNC(=O)c1cccc2c1cc(C)n2-c1nc2c(c(NCc3ccccc3)n1)CCCC2`, the growth was 5.22% (active).

As to `NC1=NN=C(N)C1=Cc1cc2ccccc2n2nnnc12`, the growth was 100%.
